From PubChem BioAssay AID1851 (National Center for Advancing Translational Sciences (NCATS), 2009)
Screen size: about 16,000 compounds; about 4,000 (25%) were called active. Not shown: some 26% with an inconclusive outcome. Calls come from the whole dose curve; as a rule, active = well fitted curve in the direction sought with a large enough effect; inconclusive = small, poorly fitted or top-dose-only effect, or effect the other way; inactive = no such curve, though single readings can be large or run the other way. These entries were drawn from the full list.

What follows are compounds tested against Cytochrome P450 2C9 (Homo sapiens) (UniProt P11712) (assay: Cytochrome panel assay with activity outcomes). Details: recombinant CYP, pro-luciferin dealkylation, luminescence, p450-cyp2c9; series mostly up to 57.1 µM.
Chain of Cytochrome P450 2C9 (Homo sapiens) (P11712 whole entry, looked up): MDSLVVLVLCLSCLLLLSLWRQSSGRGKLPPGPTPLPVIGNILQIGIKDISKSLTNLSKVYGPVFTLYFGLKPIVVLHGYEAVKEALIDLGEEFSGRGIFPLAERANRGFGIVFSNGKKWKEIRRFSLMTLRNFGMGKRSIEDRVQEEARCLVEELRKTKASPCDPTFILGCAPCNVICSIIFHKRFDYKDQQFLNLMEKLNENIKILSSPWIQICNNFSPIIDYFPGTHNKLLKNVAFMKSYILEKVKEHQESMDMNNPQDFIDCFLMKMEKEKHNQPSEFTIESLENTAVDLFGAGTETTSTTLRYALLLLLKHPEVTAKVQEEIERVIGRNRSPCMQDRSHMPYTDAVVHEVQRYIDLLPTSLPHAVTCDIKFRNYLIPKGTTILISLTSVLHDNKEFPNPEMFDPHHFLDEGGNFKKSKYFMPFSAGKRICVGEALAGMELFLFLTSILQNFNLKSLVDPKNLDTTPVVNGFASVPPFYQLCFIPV
% is set by controls: 0 for no effect and ±100 for the full control effect.

Structure (SMILES) | activity, negative = inhibition | AC50
C[C@@](N)(C(=O)O)c1ccc(S(=O)(=O)O)cc1 |  | inactive
O=C(NCC1CCCO1)c1ccc(CS(=O)(=O)Cc2ccc(F)cc2)o1 (centres undefined) |  | inactive
CCOC(=O)Cn1nc(C)n(-c2ccc(C)cc2)c1=O |  | inactive
O=C(N/N=C/c1ccco1)c1ccc(Br)o1 |  | inactive
Cc1cc(NC(=O)c2ccc(S(=O)(=O)Nc3ccccc3)cc2)no1 |  | 2.24 µM (active)
CCCN1C(=O)C2(/C(=C(\O)c3ccc4c(c3)OCCO4)C(=O)C(=O)N2CCCOC)c2ccccc21 (centres undefined) |  | inactive
CCS(=O)(=O)NCCc1cc2ccc(C)cc2[nH]c1=O |  | inactive
CCOc1ccc(/C(O)=C2/C(=O)C(=O)N(CCCn3ccnc3)C2c2cccs2)cc1Cl (centres undefined) |  | 5.01 µM (active)
COc1ccc(NC(=O)N2CCC3(CC2)CCN(C(=O)c2ccco2)CC3)cc1 |  | inactive
COc1ccccc1CNc1ccnc(-c2ccc(C(=O)N(C)C)cc2)n1 | -10.3% [at 2.29 µM] (inactive) | 
CN(C)Cc1ccc(O)c(CN(C)C)n1 | 7.12% [at 11.4 µM] (inactive) | 
N#C/C(=N\O)c1nc(-c2ccccc2)cs1 |  | 22.4 µM (active)
NC(=O)C1(N2CCCCC2)CCN(C(=O)c2ccc(-n3cnnn3)cc2)CC1 |  | inactive
COC(=O)[C@@]1(Cc2ccccc2)[C@H]2c3cc(C(=O)N4CCCC4)n(Cc4cc(F)cc5c4OCOC5)c3C[C@H]2CN1C(=O)c1ccccc1 |  | 0.316 µM (active)
COc1ccc(CCNc2cc(-c3ccccc3)nc3ncnn23)cc1 |  | 5.62 µM (active)
CC1(C(=O)CSc2nc3ccccc3s2)CCC(=O)O1 (centres undefined) |  | inactive
C[C@@H](CN(C)C)CN1c2ccccc2CCc2ccccc21 |  | inactive
Cn1c(=O)n2n(c1=O)[C@H]1[C@H](O)[C@H]3O[C@H]3C(=O)[C@H]1CC2 | 7.6% [at 11.4 µM] (inactive) | 
Clc1ccc2oc(-c3cccnc3)nc2c1 |  | inactive
O=C(O)c1ccc(Nc2ccnc3cc(Cl)ccc23)cc1O | -1.26% [at 11.4 µM] (inactive) | 

Structure (SMILES) | activity, negative = inhibition | AC50
COc1cccc(/C(O)=C2/C(=O)C(=O)N(Cc3cccnc3)C2c2ccco2)c1 (centres undefined) |  | 0.398 µM (active)
CCSc1ncc(/C=N/Nc2ccc(F)cc2)n1C |  | 12.6 µM (active)
Cc1ccc(NC2=NC(c3ccccc3)n3c(nc(C)cc3=O)N2)c(C)c1 (centres undefined) |  | 35.5 µM (active)
CCCCNC(=O)CSc1nc2cc(OC)c(OC)cc2c(=O)n1Cc1ccc(OC)cc1 |  | 2.24 µM (active)
NC(N)=NC(N)=Nc1ccc(S(N)(=O)=O)cc1 | -4.01% [at 11.4 µM] (inactive) | 
C=CCn1c(SCc2ccc3c(c2)OCO3)nc2scc(-c3ccco3)c2c1=O |  | inactive
O=C(Nc1cccc(NC(=O)c2ccc(-c3cccc(Br)c3)o2)c1)c1ccco1 |  | 5.01 µM (active)
CCCn1nc(Oc2nc(NCC)nc(NC(C)C)n2)ccc1=O |  | inactive
CCCCn1c(NCc2ccccc2NS(=O)(=O)c2ccc(C)cc2)nc2ccccc21 |  | 1.58 µM (active)
COc1ccc(N2CC(C(=O)OCC(=O)c3cccc(OC)c3)CC2=O)cc1 (centres undefined) |  | 17.8 µM (active)
CSc1ccc2c(c1)[C@H](N1CCN(C)CC1)Cc1ccccc1S2 |  | inactive
O=P(Cc1cc[n+]([O-])cc1)(c1ccccc1)c1ccccc1 |  | inactive
CCN(CC)S(=O)(=O)c1ccc(OC)c(NC(=O)CSc2ccccc2)c1 |  | 2.51 µM (active)
CN(Cc1ccco1)c1nc(-c2ccccc2C(F)(F)F)nc2ccccc12 | -1.38% [at 2.29 µM] (inactive) | 
Cc1ccccc1OC1C(=O)N(Cc2ccc3c(c2)OCO3)C1c1sccc1C (centres undefined) |  | 7.94 µM (active)
CSCC[C@@H]1NC(=O)C/C=C\[C@@H](C)COC(=O)[C@@H](C)COC1=O | 14.5% [at 11.4 µM] (inactive) | 
COc1ccc2cc3cc(C(=O)NCc4ccccn4)oc3nc2c1 |  | inactive
O=c1c(C=Nc2ccc(Oc3ccccc3)cc2)c[nH]n1-c1cccc(Cl)n1 |  | 6.31 µM (active)
CCOC(=O)N/N=C1/C[C@@H](O)[C@@H](O)[C@@H]2[C@@H]3C(=O)N([C@@H](C)c4ccccc4)C(=O)[C@H]3CC[C@H]12 | 27.2% [at 11.4 µM] (inactive) | 
O=c1cc(CF)[nH]c(=S)[nH]1 | 8.7% [at 11.4 µM] (inactive) | 

Structure (SMILES) | activity, negative = inhibition | AC50
Cc1cc(O)c(C(C)C)cc1CN1CCCCC1 | -3.21% [at 11.4 µM] (inactive) | 
c1cncc(CNc2cc(-c3ccoc3)ncn2)c1 | 2% [at 2.29 µM] (inactive) | 
COc1cccc(Nc2ncc3nc(C)c(=O)n(C4CC4)c3n2)c1 |  | inactive
Cc1ccc(NCC(=O)N/N=C\c2ccc([N+](=O)[O-])o2)cc1 |  | inactive
COc1ccccc1CN1CC2(CCN(S(C)(=O)=O)CC2)C1 |  | inactive
N#Cc1c(-c2ccccc2)nc(-c2ccccc2)[nH]c1=O |  | 0.316 µM (active)
CC(=O)NCCc1c[nH]c2ccc(O)cc12 |  | inactive
CC(=O)Nc1ccc(-c2cc(-c3ccc(NC(C)=O)cc3)nc(-c3ccccc3)n2)cc1 |  | inactive
COCCNc1ncnc2ccc(-c3cccc(NS(C)(=O)=O)c3)cc12 | 16.7% [at 2.29 µM] (inactive) | 
Cc1nc2ccccc2nc(C)c1=NO |  | inactive
CCC(=O)Nc1ccc(C(=O)NNC(=O)c2cccs2)cc1 |  | inactive
c1ccc2c(c1)C(=Nc1ccc(N=C3c4ccccc4-c4ccccc43)cc1)c1ccccc1-2 | -2.68% [at 11.4 µM] (inactive) | 
CCOC(=O)c1c(-c2ccccc2)csc1NC(=O)c1cccc(N2C(=O)CCC2=O)c1 |  | 0.316 µM (active)
O=C(Nc1ccccc1)N1CC[C@@]2(CCCN(C(=O)c3cc(C(F)(F)F)cc(C(F)(F)F)c3)C2)C1 |  | inactive
COc1ccccc1C(=O)N1CCN(c2ccccn2)CC1 |  | 14.1 µM (active)
Cc1ccc(CNC(=O)Cn2c(=O)oc3ccccc32)o1 |  | inactive
COc1cc(CNCc2ccccn2)ccc1OCc1ccc(Cl)cc1Cl |  | inactive
CCOC(=O)c1[nH]c(C)c(/C(O)=C2\C(=O)C(=O)N(CCN3CCOCC3)C2c2cccs2)c1C (centres undefined) |  | inactive
c1ccc2c(N3CCNCC3)nc(-c3ccc4c(c3)OCO4)nc2c1 | 12.6% [at 2.29 µM] (inactive) | 
